PubChem BioAssay (NCI)
The panel holds about 79,000 compounds, 15% with a hit somewhere; the sample as a whole holds those more often. Values without a mark were called inactive. Activity calls are given as the source filed them. No stated cut-off is given here; in the data, active means growth inhibition above about 70%; inactive means the rest.

test: NCI Yeast Anticancer Drug Screen. Data for the cln2 rad14 strain (AID 165);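 further: 0% = growth equal to vehicle treated cultures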; settings: S. cerevisiae cln2 rad14 strain, at 50.0 µM, stronger effect = higher value
Summary of the method: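 Yeast carrying cln2 and rad14 alterations (cell cycle control and DNA damage repair) were exposed to compounds. Growth inhibition was measured against vehicle-treated controls.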

Row | SMILES | growth inhibition
1 | Clc1cccc[n+]1CCc1ccccc1 | -4.55%
2 | COC(=O)c1c(C)ccc(C)c1C(=O)c1c(C)cc(C)cc1C | -28.1%
3 | O=C1c2ccccc2C(=O)N1CC1(C(=O)O)NCCS1(=O)=O (stereo not drawn) | 26.8%
4 | CCN(CC)c1ccc2c(c1)Oc1cc(N(CC)CC)ccc1C2c1ccccc1C(=O)O | 13.8%
5 | C[n+]1ccccc1C(O)C(O)c1cccc[n+]1C (stereo not drawn) | 23.4%
6 | C(=NC12CC3CC(CC(C3)C1)C2)C1CCCCC1 | 3%
7 | CCCCCCCc1cc(OC(=O)c2c(C)cc(OC)cc2O)cc(O)c1C(=O)O | -10%
8 | Cc1cccc(C)c1NC(=O)Nc1cccc(O)c1 | -4.4%
9 | CC(C)(C)OC(=O)NCC(O)CNC(=O)OC(C)(C)C | -26%
10 | NC(=O)N/N=C/c1ccc(Cl)cc1Cl | -1.65%
11 | CCN(CC)CCCNc1c2c(nc3ccc(Cl)cc13)CCCC2 | -8.1%
12 | Cc1ccc(S(=O)(=O)CC(=O)NC(N)=O)cc1 | -2.1%
13 | NC(N)=NC(=S)Nc1ccc(Cl)cc1 | -4%
14 | O=NN(CCOS(=O)(=O)c1ccc(Br)cc1)C(=O)NC1CCCCC1 | 28.6%
15 | CC1COC(c2cc3c(cc2Cl)OCO3)O1 (stereo not drawn) | -10.9%
16 | Cc1cc(C)n(/N=C/c2ccccc2[N+](=O)[O-])c(=O)c1C#N | -0.25%
17 | Cc1cc(C)c(-c2c(C)cc(C)c([N+](=O)[O-])c2C)c(C)c1N | 96.5% (active)
18 | c1ccc2cc3c(cc2c1)[nH]c1ccccc13 | -3.1%
